Experimental findings from ChEMBL document CHEMBL3988442, “University of Dundee, Small-Polar-MMV Screening Library” (2021) are described below.

The structures appear in SMILES notation. Among all 69,000 compounds or so, about 1,000 (1.4%) showed an effect of 50% or more. Many of the other results were omitted from the sample, so strong results are more common in it than they were.

This test concerns Leishmania donovani. The test is described as follows: Leishmania intramacrophage assay. In kind it is functional, organism-based. Set-up: scale not given: in the data most compounds retested in dose-response had high values.

For the molecule `CC1(C)CC(=O)c2cnc3nc(N4CCCCC4)nc(O)c3c2C1`, the “Percent Effect” value (30.3 µM, […]) was 10.62%.
In the case of `Cc1cccc(CS(=O)(=O)Cc2ccn(C)c(=O)c2)c1`, the “Percent Effect” value (30.3 µM, […]) is 18.93%.
Regarding `O=C(c1cc2c([nH]c1=O)CCC2)N1CCCCCC1c1ccncc1` (centres undefined), the “Percent Effect” value (30.3 µM, […]) stood at 26.35%.
As to `CCN(CC)c1nc(Nc2cccc(C(C)O)c2)nc2ccccc12` (centres undefined), the “Percent Effect” value (30.3 µM, […]) amounted to 66.27%.
`CC(O)c1cccc(Nc2nc(NCCO)c3ccccc3n2)c1` (centres undefined): under “30.3 µM, […]”, the “Percent Effect” value is 37.25%.
In the case of `CCN(CC)c1nc(Nc2cccc(C(=O)O)c2)nc2ccccc12`, the “Percent Effect” value (30.3 µM, […]) was 3.255%.
With `CCn1ncc(S(=O)(=O)N[C@@H]2CCC[C@@H](n3ccnc3)[C@@H]2O)c1C`, the “Percent Effect” value (30.3 µM, […]) stood at 16.74%.
For `NCCC(=O)N1CCC2(CC1)CN(C(=O)c1ccc(Cl)cc1)CCO2`, the “Percent Effect” value (30.3 µM, […]) came out at 0.3697%.
For `Cc1ccc(C(=O)N2CCC3(CCCC3)CC2)c(=O)[nH]1`, the “Percent Effect” value (30.3 µM, […]) turned out to be 27.16%.
Take `Cc1ccc(C(=O)N2CCC(Oc3ccc(C)c(C)c3)CC2)c(=O)[nH]1`: the “Percent Effect” value (30 µM) came out at 57.43%.
On to `COc1ccc(OC2CCN(C(=O)c3ccc(C)[nH]c3=O)CC2)cc1`, for which the “Percent Effect” value (30 µM) is 26.55%.
Turning to `Cc1ccc(C(=O)N2CCC3(CCCCC3)C2)c(=O)[nH]1`, the “Percent Effect” value (30.3 µM, […]) stood at 56.07%.
In the case of `Cc1ccc(C(=O)N2CCC(Oc3ccccc3)CC2)c(=O)[nH]1`, the “Percent Effect” value (30 µM) was determined as 12.56%.
Consider `Cc1ccc(C(=O)N2CCOC3(CCCC3)C2)c(=O)[nH]1`, for which the “Percent Effect” value (30.3 µM, […]) was 4.345%.
Take `COCCCC(=O)N1CCC(Nc2cccnn2)CC1`: the “Percent Effect” value (30 µM) is listed as -18.1%.
Regarding `CNC(=O)[C@H]1CC[C@@H]2[C@@H](CCN2CCOCc2ccccc2)O1.O=C(O)C(F)(F)F`, under “30.3 µM, […]”, the “Percent Effect” value is given as 45.25%.
On the same count and under the same terms, to `Cc1cc(NC2CCc3nc(C(C)C)nn3C2)n2ncnc2n1` (centres undefined) belongs -19.33%; to `CC[C@@H](C)[C@H](NC(=O)Cn1ccc2c(Cl)cccc21)C(=O)O`, 7.093%; to `CCc1nnc(C(C)N(C)Cc2c(C)nn(-c3ccccc3)c2C)o1` (centres undefined), 21.58%.
As for `Cc1nnc(C(C)N(C)Cc2c(C)nn(-c3ccccc3)c2C)o1` (centres undefined), for the setting “30.3 µM, […]”, the “Percent Effect” value is recorded as 15.94%.
On the same count and under the same terms, for `Cc1nnc(C(C)N(C)Cc2c(C)nn(-c3ccccc3C)c2C)o1` (centres undefined) the value was 60.72%; for `O=C(NCC1(O)CCC1)c1cccc(-n2cccn2)c1`, 0.6562%.
Consider `O=C(CSC1=NS(=O)(=O)c2cc(F)ccc2N1)c1ccc(Cl)cc1`, for which, where the note is “30 µM, 30.03 µM”, the “Percent Effect” value was determined as 37.27%.
Take `O=S1(=O)N=C(SCc2ccc(Cl)cc2)Nc2ccc(F)cc21`: where the note is “30 µM, 30.03 µM”, the “Percent Effect” value was 63.48%.
For `O=C(CSC1=NS(=O)(=O)c2cc(F)ccc2N1)Nc1ccc(Cl)cc1`, the “Percent Effect” value (30.3 µM, […]) stood at 3.738%.
Regarding `CC(C)(C)c1cn(CC2CCCN(c3cnc4ccccc4n3)C2)nn1` (centres undefined), the “Percent Effect” value (30.3 µM, […]) is on record as 23.01%.
On to `NC(=O)CN1CCC2(CC1)CC(=O)c1ccc3ccccc3c1O2`, for which the “Percent Effect” value (30.3 µM, […]) is on record as 11.62%.
Consider `CN(C)C(=O)CN1CCC2(CC1)CC(=O)c1ccc3ccccc3c1O2`, for which the “Percent Effect” value (30.3 µM, […]) is listed as 36.93%.
For `CCOC(=O)CN1CCC2(CC1)CC(=O)c1ccc3ccccc3c1O2`, the “Percent Effect” value (30.3 µM, […]) amounted to 52.56%.
On to `Cc1nc(NC(=O)C2(C)CN(C)CCO2)sc1C.Cl` (centres undefined), for which the “Percent Effect” value (30.3 µM, […]) came out at 1.58%.
Same read-out and setting: to `Cc1nc(Nc2nccs2)cc(C2CCCN2)n1.Cl` (centres undefined) belongs 34.17%; to `Cc1nc(Nc2nnc(C)s2)cc(C2CCCN2)n1.Cl` (centres undefined), -1.301%; to `Cc1nc(Nc2ncc(C)s2)cc(C2CCCN2)n1.Cl` (centres undefined), 56.27%.
On to `COc1cc(/C=C/c2ncc(C(=O)O)s2)cc(Cl)c1OC`, for which, under “30 µM”, the “Percent Effect” value is -16.83%.
Take `CCOc1c(Cl)cc(/C=C/c2ncc(C(=O)O)s2)cc1OC`: the “Percent Effect” value (30 µM) turned out to be 26.63%.
For the molecule `COc1cc(/C=C/c2ncc(C(=O)O)s2)cc(Cl)c1O`, the “Percent Effect” value (30 µM, 30.03 µM) turned out to be 50.87%.
Take `O=C1CNc2ncnc(Nc3cccc(Cn4cccn4)c3)c2N1`: for the setting “30.3 µM, […]”, the “Percent Effect” value was 32.36%.
For the molecule `O=C(Nc1ccccc1OCCc1ccccn1)N1CCOCC(O)C1` (centres undefined), the “Percent Effect” value (30.3 µM, […]) came out at 34.91%.
The same measure, in the same setting: to `O=C(Nc1ccccc1OCCc1ccccn1)N1CCOCC1` belongs 51.44%.
For `O=C(Nc1ccccc1OCCc1ccccn1)N1CC[C@@H](O)C1`, the “Percent Effect” value (30.3 µM, […]) is recorded as -41.47%.
Turning to `O=C(O)C(F)(F)F.c1cnc(N2CCC3(CC2)CN(CC2CC2)c2ccccc23)nc1`, the “Percent Effect” value (30 µM, 30.03 µM) worked out at 24.73%.
On to `CC(C)CN1C(=O)C2(CCN(Cc3cccs3)C2)c2ccccc21.O=C(O)C(F)(F)F` (centres undefined), for which, for the setting “30.3 µM, […]”, the “Percent Effect” value was 1.991%.
As for `O=C(O)C(F)(F)F.O=C1CC2(CCN(CC3CCOC3)CC2)c2ccccc2N1CC1CC1` (centres undefined), for the setting “30.3 µM, […]”, the “Percent Effect” value was determined as 8.748%.
On to `O=C(O)C(F)(F)F.O=C(O)C(F)(F)F.OCCN1CC2(CCN(CC3CC3)CC2)c2ccccc21`, for which, for the setting “30.3 µM, […]”, the “Percent Effect” value is listed as 75.39%.
Take `CC(C)CN1C(=O)C2(CCN(CC3CCOCC3)C2)c2ccccc21.O=C(O)C(F)(F)F` (centres undefined): the “Percent Effect” value (30.3 µM, […]) worked out at 64.12%.
On the same count and under the same terms, for `CC(C)CN1C(=O)C2(CCN(Cc3ccoc3)C2)c2ccccc21.O=C(O)C(F)(F)F` (centres undefined) the value was -1.91%.
With `OC1(CN2CCCC2)COCCN(c2nccs2)C1` (centres undefined), the “Percent Effect” value (30.3 µM, […]) is -9.416%.
Regarding `COCC1CN(S(=O)(=O)N(C)C)Cc2cnn(CC3CCCC3)c21.O=C(O)C(F)(F)F` (centres undefined), the “Percent Effect” value (30.3 µM, […]) is reported as -10.54%.
`Cc1ccc(F)c(NC(=O)CCC(=O)N(C)Cc2cc(C3CC3)[nH]n2)c1`: the “Percent Effect” value (30.3 µM, […]) was found to be 5.303%.
